Compound activity as filed in PubChem BioAssay.
TRPML1 agonist: agonists of human TRPML1 channel. Q9GZU1. TRPML1-expressing cells, Ca2+ dye fluorescence, FDSS. activation, % (concentration not given with the values). 0.12% of 410,000 active. AID 624414; in the data active means activation above about 50%; inconclusive means mostly about 30% to 49%; further: 0% is about no effect
Target sequence (Q9GZU1 whole entry, looked up): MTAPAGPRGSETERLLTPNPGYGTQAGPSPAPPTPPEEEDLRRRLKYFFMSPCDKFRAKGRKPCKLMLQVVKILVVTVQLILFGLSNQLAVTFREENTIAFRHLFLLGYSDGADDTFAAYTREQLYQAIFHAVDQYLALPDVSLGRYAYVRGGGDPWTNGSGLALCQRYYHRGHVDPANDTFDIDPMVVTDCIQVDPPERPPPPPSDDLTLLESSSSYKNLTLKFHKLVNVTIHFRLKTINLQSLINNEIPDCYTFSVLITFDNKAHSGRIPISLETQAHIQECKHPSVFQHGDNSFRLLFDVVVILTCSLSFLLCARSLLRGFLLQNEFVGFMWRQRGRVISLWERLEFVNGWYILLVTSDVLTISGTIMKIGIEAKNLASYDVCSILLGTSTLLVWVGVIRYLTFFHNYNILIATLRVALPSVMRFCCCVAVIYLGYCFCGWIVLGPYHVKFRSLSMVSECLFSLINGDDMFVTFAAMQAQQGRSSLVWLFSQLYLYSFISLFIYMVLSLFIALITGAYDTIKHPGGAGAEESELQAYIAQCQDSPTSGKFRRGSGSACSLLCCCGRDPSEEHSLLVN
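Calcium fluorescence on an FDSS kinetic reader gave the read-out. Tet-induced TRPML1-DL cells were plated overnight, dye-loaded (Ca8 with quencher, 45-90 min, room temperature, dark), then read 110 s after compound addition, and again 110 s after 4uM final 54-4 (EC80).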
Vif-A3F inh: Vif-A3F binding inhibition. HeLa A3F-eYFP + Vif (tagged APOBEC3F with the HIV-1 protein that degrades it), YFP fluorescence increase. AID 602313. Potency, µM (highest dose often 46.1 µM), for the others: at the highest dose activity, negative = active. 0.2% of 390,000 active; further: potency means the concentration at half of the fitted maximal effect; % of control where 0% means no effect; nearly all actives have a fitted effect of over 65% in size
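HeLa cells stably expressing Vif plus C-terminally eYFP-tagged A3F were seeded, incubated overnight at 37 deg C, dosed with compound, incubated overnight again at 37 deg C. Yellow fluorescence (Ex 488/Em 500-530) reported blocked Vif-mediated A3F-eYFP degradation.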
TRPML1 inh: human mucolipin-1 channel inhibition; Q9GZU1; TRPML1-inducible cells, Ca2+ dye fluorescence, FDSS; stronger effect = lower value; inhibition of EC80 agonist-evoked calcium signal; activity change, negative = inhibition, % (concentration not given with the values); 0.02% of 390,000 active; in the data active means activity change below about -50%; inconclusive means between about -30% and that limit;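 further: stimulus is agonist 54-4 at its EC80 concentration; on the % scale 0 is the no-effect control and ±100 the full control effect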
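Tet-induced TRPML1-DL cells loaded with Ca8 no-wash calcium dye were read kinetically on FDSS. Compound addition was followed by EC80 agonist 54-4 (4 uM final); inhibition was read over 110 s.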
Vif-A3G inh: inhibitors of Vif-APOBEC3G interaction | Q9HC16 | HeLa A3G-eYFP + Vif (tagged APOBEC3G with the HIV-1 protein that degrades it), YFP fluorescence, overnight | 0.076% of 410,000 active | Potency, µM (top dose mostly 46.1 µM), for inactives: top-dose activity, negative = active, actives largely listed as inhibitors | AID 602310; further: potency means the concentration at half of the fitted maximal effect; on the % scale 0 is the no-effect control and ±100 the full control effect; nearly all actives have a fitted effect of over 60% in size
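HeLa cells stably expressing Vif and C-terminally eYFP-tagged A3G, seeded overnight at 37 deg C, then exposed to compound by pintool overnight at 37 deg C. Rise in yellow fluorescence (Ex 488/Em 500-530, Acumen) marks blocked Vif-driven A3G degradation.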
ALOX12 inh: ALOX12 (human) lipoxygenase inhibition; purified 12hLO, xylenol orange hydroperoxide absorbance; Potency, µM (top dose mostly 108 µM), for the others: at the top dose activity change, negative = inhibition, usual class: inhibitors; 1.1% of 580,000 active; further: potency means the concentration at half of the fitted maximal effect; on the % scale 0 is the no-effect control and ±100 the full control effect
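Purified human 12hLO (150 nM final) in 25 mM Hepes, 0.01% Triton X-100, pH 7.0 was preincubated 15 min at room temperature with compound. Then 40 uM arachidonic acid was added, 30 min. Hydroperoxide was read by Fe-XO absorbance ratio 573/405 nm.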
GRP78 ERSR act: ER stress response induction in glioma; AID 602332; U87-MG GRP78 promoter luciferase reporter, 16 h; 0.02% of 420,000 active; Potency, µM, for the others: at the top dose activation, usual class: activators; further: potency means the concentration at half of the fitted maximal effect; series mostly up to about 76 µM; % of control where 0% means no effect; nearly all actives have a fitted effect of over 35% in size
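Stably transfected U87-MG glioma cells carrying a GRP78-based luciferase sensor; 16 h compound incubation. Luminescence end-point read 10 min after Bright-Glo addition at room temperature.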
An asterisk follows results filed as active; ! = not active in a repeat. Compounds with a hit are over-represented: about 1.3% of the library has one in this group of screens. Unless noted, the call rests on the fitted dose curve; in most records, active means well fitted curve in the direction sought with a large enough effect; inconclusive means small, poorly fitted or top-dose-only effect, or another doubt; inactive means no such curve, though single readings can be large; an effect the other way counts as inactive or inconclusive.

What do the screens show for `CCOc1ccc(C(=O)Nc2cccc3ccc(C)nc23)cc1`?
ALOX12 inh: 17.1%

Results for O=c1cc(CN2CCN(Cc3ccc(F)cc3)C(CCO)C2)[nH]c2ccccc12 (stereo not drawn) ?
TRPML1 agonist: 1.0; Vif-A3F inh: 0.0%; TRPML1 inh: 13.6; Vif-A3G inh: -0.8%; ALOX12 inh: 35.5µM*; GRP78 ERSR act: -2.5%

Results for COc1ccc(C2=CC3=C(Br)C(=O)C(C)(OC(=O)c4cccs4)C(=O)C3=CO2)cc1 (stereo not drawn) ?
TRPML1 agonist: 0.2; Vif-A3F inh: 0.5%; TRPML1 inh: 53.8; Vif-A3G inh: 0.2%; ALOX12 inh: 6.31µM*; GRP78 ERSR act: -1.8%

How did CCOc1ccccc1CNC(=O)CC(C)n1nc(C)cc1C (stereo not drawn) do in these assays?
ALOX12 inh: -9.4%

What do the screens show for `Cc1ccc(Nc2ccc(C(N)=O)cc2[N+](=O)[O-])cc1C`?
TRPML1 agonist: 2.8; Vif-A3F inh: -9.0%; TRPML1 inh: 13.2; Vif-A3G inh: -6.5%; ALOX12 inh: 6.6%; GRP78 ERSR act: 0.2%

Results for COc1ccc(C(=O)/C=C2\Sc3ccccc3N2C)cc1 ?
TRPML1 agonist: 0.5; Vif-A3F inh: -0.5%; TRPML1 inh: -26.0; Vif-A3G inh: -2.3%; ALOX12 inh: -13.8%; GRP78 ERSR act: -0.7%

How did CCC(C)C(N)C(=O)O (stereo not drawn) do in these assays?
GRP78 ERSR act: -2.2%

What do the screens show for `CCN1C(=O)/C(=C/C=C2/SCCN2C)SC1=S`?
TRPML1 agonist: 15.8; Vif-A3F inh: inconclusive; TRPML1 inh: 14.1; Vif-A3G inh: inconclusive; ALOX12 inh: 4.9%; GRP78 ERSR act: -0.7%

Results for CN1/C(=C/C=C(C#N)C#N)C(C)(C)c2ccccc21 ?
TRPML1 agonist: 0.0; Vif-A3F inh: inconclusive; TRPML1 inh: -3.4; Vif-A3G inh: -30.4%; ALOX12 inh: 6.0%; GRP78 ERSR act: -0.8%

How did COc1ccc(-[n+]2c(C)cc(/C=C3\Sc4ccccc4N3C)cc2C)cc1 do in these assays?
TRPML1 agonist: 69.0*; Vif-A3F inh: -209.5%; TRPML1 inh: 2.4; Vif-A3G inh: inconclusive; ALOX12 inh: inconclusive; GRP78 ERSR act: -3.3%

What do the screens show for `CCOC(=O)c1cc2c(C)n(-c3ccc(OCC)cc3)c(C)c2ccc1=O`?
TRPML1 agonist: 2.0; Vif-A3F inh: -2.5%; TRPML1 inh: 26.8; Vif-A3G inh: -6.3%; ALOX12 inh: 39.8µM*; GRP78 ERSR act: 8.3%

How did COc1ccc(S(=O)(=O)Nc2ccccc2-c2nc3ccccc3[nH]c2=O)cc1 do in these assays?
TRPML1 agonist: -0.5; Vif-A3F inh: 3.55µM*; TRPML1 inh: 4.8; Vif-A3G inh: inconclusive; ALOX12 inh: 5.6%; GRP78 ERSR act: -6.2%

How did O=C(NC(=S)NCCC1=CCCCC1)c1ccccc1Br do in these assays?
TRPML1 agonist: 0.5; Vif-A3F inh: -8.8%; TRPML1 inh: -7.9; Vif-A3G inh: -18.6%; ALOX12 inh: 15.8µM*; GRP78 ERSR act: 2.8%

How did O=S(=O)(c1cc(F)cc(F)c1)N1CCCC1c1nnc2ccccn12 (stereo not drawn) do in these assays?
ALOX12 inh: -46.8%

What do the screens show for `COc1ccc(-c2cc(=O)oc3c(O)c(O)ccc23)cc1`?
TRPML1 agonist: 0.1; Vif-A3F inh: -18.1%; TRPML1 inh: 11.3; Vif-A3G inh: 2.2%; ALOX12 inh: 1.12µM*; GRP78 ERSR act: -5.5%

How did COc1ccccc1/C=C/CN1CCCC(CO)(Cc2cccc(Cl)c2)C1 (stereo not drawn) do in these assays?
TRPML1 agonist: 0.1; Vif-A3F inh: -15.6%; TRPML1 inh: 0.3; Vif-A3G inh: 0.2%; ALOX12 inh: 39.8µM*; GRP78 ERSR act: -5.4%

Results for Fc1ccc(NC(=S)NCCc2c[nH]c3ccccc23)cc1 ?
ALOX12 inh: -27.1%

How did CCn1c(C)cc(C(=O)CSc2nc3cc([N+](=O)[O-])ccc3o2)c1C do in these assays?
ALOX12 inh: 3.0%

Results for Oc1ccc(CNc2ccccc2F)c2cccnc12 ?
TRPML1 agonist: -0.5; Vif-A3F inh: 0.0%; TRPML1 inh: 10.0; Vif-A3G inh: -9.0%; ALOX12 inh: 2.24µM*!; GRP78 ERSR act: -0.8%

How did O=C1C(=Cc2ccco2)CCC1=Cc1ccco1 do in these assays?
TRPML1 agonist: 0.4; Vif-A3F inh: inconclusive; TRPML1 inh: 7.2; Vif-A3G inh: -8.2%; ALOX12 inh: 35.5µM*; GRP78 ERSR act: 0.2%

How did CCCCc1cc(=O)oc2c(C)c(OCC(=O)OC(C)C)ccc12 do in these assays?
ALOX12 inh: -2.9%

What do the screens show for `COc1cc(CC2C(=O)Nc3ccccc32)cc(C)c1O` (stereo not drawn)?
TRPML1 agonist: -1.0; Vif-A3F inh: -1.0%; TRPML1 inh: -12.1; Vif-A3G inh: 1.6%; ALOX12 inh: -7.5%; GRP78 ERSR act: -5.5%

How did O=C1NC(=Nc2ccccc2)S/C1=C\C=C\c1ccco1 do in these assays?
TRPML1 agonist: -0.6; Vif-A3F inh: -9.4%; TRPML1 inh: 23.4; Vif-A3G inh: inconclusive; ALOX12 inh: 50.1µM*; GRP78 ERSR act: 2.5%

How did CN1/C(=C\C=O)C(C)(C)c2ccccc21 do in these assays?
TRPML1 agonist: 0.6; Vif-A3F inh: -5.4%; TRPML1 inh: 3.7; Vif-A3G inh: -5.2%; ALOX12 inh: -2.1%; GRP78 ERSR act: -2.8%

How did COc1ccc(NS(=O)(=O)c2cccc(C(=O)Nc3ccccc3C(=O)O)c2)cc1 do in these assays?
TRPML1 agonist: 1.8; Vif-A3F inh: 0.0%; TRPML1 inh: 14.5; Vif-A3G inh: 1.2%; ALOX12 inh: inconclusive; GRP78 ERSR act: 3.4%

How did Cc1cc(C(F)(F)F)c2c(N)c(C(=O)Nc3cc(C)on3)sc2n1 do in these assays?
TRPML1 agonist: 2.2; Vif-A3F inh: 11.2µM*; TRPML1 inh: -9.5; Vif-A3G inh: -15.7%; ALOX12 inh: 3.7%; GRP78 ERSR act: 5.5%

Results for NC(=NCc1ccccc1)c1cccc([N+](=O)[O-])c1 ?
TRPML1 agonist: 0.7; Vif-A3F inh: -5.3%; TRPML1 inh: 10.1; Vif-A3G inh: 0.0%; ALOX12 inh: -1.3%; GRP78 ERSR act: -0.7%

Results for CC(=O)c1ccc(NS(=O)(=O)c2cccc(C(=O)Nc3ccccc3C(=O)O)c2)cc1 ?
Vif-A3F inh: 1.4%; Vif-A3G inh: -0.1%; ALOX12 inh: 31.6µM*; GRP78 ERSR act: -4.2%

How did O=C(NNC(=O)c1ccccc1O)c1ccc(NS(=O)(=O)c2ccc(F)c(F)c2)cc1 do in these assays?
TRPML1 agonist: -0.8; Vif-A3F inh: -1.9%; TRPML1 inh: -2.9; Vif-A3G inh: -9.3%; ALOX12 inh: -11.1%; GRP78 ERSR act: -0.3%

What do the screens show for `COc1ccccc1Oc1ccc(NC(=O)C2CCN(S(C)(=O)=O)CC2)cc1`?
ALOX12 inh: -6.8%

What do the screens show for `COc1ccc(Nc2nc3cc(C)ccc3cc2C#N)cc1`?
TRPML1 agonist: -0.1; Vif-A3F inh: 22.4µM*; TRPML1 inh: 32.3; Vif-A3G inh: inconclusive; ALOX12 inh: 7.4%; GRP78 ERSR act: -0.8%

What do the screens show for `COc1ccc(OC)c(-n2c(-c3cccc(O)c3)n[nH]c2=S)c1`?
TRPML1 agonist: 0.6; Vif-A3F inh: -1.0%; TRPML1 inh: 4.5; Vif-A3G inh: 0.4%; ALOX12 inh: 3.55µM*; GRP78 ERSR act: 1.4%

What do the screens show for `N#CCc1ccc(NC(=O)/C=C/c2ccc([N+](=O)[O-])o2)cc1`?
TRPML1 agonist: -0.2; Vif-A3F inh: 2.51µM*; TRPML1 inh: 12.6; Vif-A3G inh: 6.31µM*; GRP78 ERSR act: -14.0%

How did CCOC(=O)c1cc2c(C)n(-c3ccc(C)cc3)c(C)c2ccc1=O do in these assays?
TRPML1 agonist: 1.6; Vif-A3F inh: -0.7%; TRPML1 inh: -0.3; Vif-A3G inh: -1.3%; ALOX12 inh: inconclusive; GRP78 ERSR act: -5.8%

How did CC(/C=C/c1ccccc1)=N\NC(N)=S do in these assays?
TRPML1 agonist: -0.4; Vif-A3F inh: -2.6%; TRPML1 inh: -0.8; Vif-A3G inh: -16.8%; ALOX12 inh: 11.2µM*; GRP78 ERSR act: 5.6%
